# Data from PubChem BioAssay (EPA / NIEHS).
# “And” between values parts separate entries of the source, which are not always exact repeats. Equal values may be shown once. Inconclusive results are not listed. The source made the active and inactive calls. How the source made its calls, unless noted: active means hit-call score of the fitted dose curve at least 0.9, where 1 is the maximum; inactive means score below 0.9.
# Experiments:
# [1] = biological target: Nuclear respiratory factor 1 (Homo sapiens) (UniProt Q16656); assay: ATG_NRF1_CIS: Attagene CIS-FACTORIAL HepG2 Assay for human Nuclear Respiratory Factor 1 (NRF1) Orphan Gene (AID 2282987); conditions: HepG2 NRF1 cis-element reporter, Attagene multiplex; actives raise or lower the signal
# Summary of the method: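 Measured: fluorescent reporter-specific RT-PCR products from transfected HepG2 cells, separated by capillary electrophoresis. Exposure lasted 24 h. Analysis used bidirectional curve fitting with DMSO as negative control.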
# [2] = ATG_NFI_CIS: Attagene CIS-FACTORIAL HepG2 Assay for human Nuclear Factor I (NFI) (AID 2282989); conditions: HepG2 cis-regulatory reporter, NFI response element transcription; actives raise or lower the signal
# Summary of the method: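 Cells: human liver HepG2, transiently transfected with promoter-regulated reporter transcription units. Exposure 24 h. Detection: fluorescent RT-PCR products separated by capillary electrophoresis, normalised to DMSO negative control.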
# [3] = biological target: Myc proto-oncogene protein (Homo sapiens) (UniProt P01106); assay: ATG_Myc_CIS: Attagene CIS-FACTORIAL HepG2 Assay for human Myelocytomatosis (Myc) Proto-Oncogene Transcription Factor (AID 2282990); conditions: HepG2, Attagene cis-reporter transcription factor activity; actives raise or lower the signal
# Summary of the method: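 After 24 h chemical treatment of HepG2 cells carrying multiplexed cis-regulated reporter constructs, reporter transcripts quantified by RT-PCR and capillary electrophoresis of fluorescent fragments. Gain or loss fitted against DMSO baseline.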
# [4] = ATG_Oct_MLP_CIS: Attagene CIS-FACTORIAL HepG2 Assay for human Octamer-Binding Transcription Factor (Oct) (AID 2282993); conditions: HepG2 Attagene cis-factorial Oct reporter, mRNA; actives raise or lower the signal
# Summary of the method: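 HepG2, transient MRTU transfection, cis promoter elements; 24 h dosing; RT-PCR/CE fluorescence read-out of reporter mRNA; fit both directions vs DMSO.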
# [5] = BSK_3C_uPAR: BioMAP Diversity Plus: 3C Assay for Urokinase-type plasminogen activator receptor (uPAR) Biomarker Activity (AID 2282998); conditions: BioMAP 3C HUVEC, uPAR biomarker ELISA; actives raise or lower the signal
# Summary of the method: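 A multiplexed primary-cell system built on human umbilical vein endothelium was used, with chemical present for 24 h before reading. Cell-surface uPAR was detected by ELISA; signal change in either direction counted against DMSO.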
# [6] = BSK_3C_VCAM1: BioMAP Diversity Plus: 3C Assay for Vascular cell adhesion molecule 1 (VCAM1) Biomarker Activity (AID 2282999); conditions: BioMAP 3C HUVEC, VCAM1 ELISA, cytokine-stimulated; actives raise or lower the signal
# Summary of the method: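 Endothelial cells from human umbilical vein are treated with test chemical. At 24 h, VCAM-1 is measured by ELISA, and responses in either direction are fitted relative to DMSO.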
# [7] = BSK_4H_Eotaxin3: BioMAP Diversity Plus: 4H Assay for Eotaxin 3 Biomarker Activity (AID 2283000); conditions: primary human endothelial cells (HUVEC); actives raise or lower the signal;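 on outcome: CCL26 protein level quantified by ELISA in parallel with SRB cytotoxicity check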
# Summary of the method: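 Chemicals were added to human umbilical vein endothelium cultures, and Eotaxin-3 was quantified by ELISA at 24 h. Values were derived by bidirectional fitting with DMSO serving as negative control and activity baseline.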
# [8] = biological target: human Peroxisome Proliferator-activated Receptor delta (PPARd), PPARD (gene 5467) (UniProt Q03181); assay: ATG_PPARd_TRANS: Attagene TRANS-FACTORIAL HepG2 Assay for human Peroxisome Proliferator-activated Receptor delta (PPARd) (AID 2283002; active means hit-call score of the fitted dose curve at least 0.9, where 1 is the maximum)
# Summary of the method: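 Read-out is induced reporter mRNA, quantified by RT-PCR with fluorescent labelling and capillary electrophoresis after 24 h dosing. Cells are HepG2 transiently carrying multiple GAL4-UAS reporter units driven by exogenous NR-GAL4 chimeras; DMSO serves as baseline.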
# [9] = read-out: Intercellular Adhesion Molecule 1 (ICAM1), ICAM1 (gene 3383); assay: BSK_3C_ICAM1: BioMAP Diversity Plus: 3C Assay for Intercellular Adhesion Molecule 1 (ICAM1) Biomarker Activity (AID 2283003); conditions: primary human endothelial cells (HUVEC); actives raise or lower the signal
# Summary of the method: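 Human vascular endothelial primary cells, 3C conditions, 24 h treatment. ICAM-1 by ELISA.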
# [10] = BSK_3C_Proliferation: Cell Proliferation Assessment in the BioMAP Diversity Plus: 3C Assay (AID 2283006); conditions: primary human endothelial cells (HUVEC);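 on AC50: potency may reflect either rise or fall in cell number versus DMSO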
# Summary of the method: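 Proliferation of human vascular endothelial primary cells after 48 h dosing, quantified as SRB-stained protein at 560 nm relative to DMSO.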
# [11] = biological target: Peroxisome proliferator-activated receptor gamma (Homo sapiens) (UniProt P37231); assay: ATG_PPARg_TRANS: Attagene TRANS-FACTORIAL HepG2 Assay for human Peroxisome Proliferator-activated Receptor-gamma (PPARg) (AID 2283007; active means hit-call score of the fitted dose curve at least 0.9, where 1 is the maximum)
# Summary of the method: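 Twenty-four hours after chemical dosing of transiently transfected HepG2 cells, isolated RNA was converted to cDNA, reporter sequences amplified and 6-FAM-labelled, then HpaI-digested and analysed by capillary electrophoresis. Signal increase against DMSO was fitted.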
# [12] = biological target: Nuclear receptor subfamily 1 group I member 2 (Homo sapiens) (UniProt O75469); assay: ATG_PXR_TRANS: Attagene TRANS-FACTORIAL HepG2 Assay for human Pregnane X Receptor (PXR) (AID 2283008; active means hit-call score of the fitted dose curve at least 0.9, where 1 is the maximum)
# Summary of the method: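 Measures mRNA induction of a GAL4-UAS-driven reporter in human HepG2 cells transiently expressing PXR fused to Gal4, following 24 h treatment. DMSO served as negative control and baseline.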
# [13] = biological target: human Retinoic Acid Receptor gamma (RARg), RARG (gene 5916) (UniProt P13631); assay: ATG_RARg_TRANS: Attagene TRANS-FACTORIAL HepG2 Assay for human Retinoic Acid Receptor gamma (RARg) (AID 2283009; active means hit-call score of the fitted dose curve at least 0.9, where 1 is the maximum)
# Summary of the method: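 HepG2, RARg-GAL4 TRANS system, 24 h exposure; reporter mRNA by RT-PCR + CE fluorescence; increase over DMSO.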
# [14] = biological target: human Peroxisome Proliferator-activated Receptor alpha (PPARa), PPARA (gene 5465) (UniProt Q07869); assay: ATG_PPARa_TRANS: Attagene TRANS-FACTORIAL HepG2 Assay for human Peroxisome Proliferator-activated Receptor alpha (PPARa) (AID 2283001; active means hit-call score of the fitted dose curve at least 0.9, where 1 is the maximum;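 on AC50: potency for gain of reporter signal over DMSO so agonist or activator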)
# Summary of the method: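 Reporter transcripts from GAL4-UAS units in transfected HepG2 were quantified 24 h after dosing. Detection used reverse transcription, PCR, fluorescent primer extension and capillary electrophoresis, with DMSO as baseline.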
# [15] = biological target: human Retinoic Acid Receptor beta (RARb), RARB (gene 5915) (UniProt P10826); assay: ATG_RARb_TRANS: Attagene TRANS-FACTORIAL HepG2 Assay for human Retinoic Acid Receptor beta (AID 2283004; active means hit-call score of the fitted dose curve at least 0.9, where 1 is the maximum)
# Summary of the method: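 Transient transfection of HepG2 with multiple reporter units → chemical dosing, 24 h → total RNA isolation → RT with oligo(dT) → reporter-specific PCR, 6-FAM primer extension, HpaI digest → capillary electrophoresis. Positive direction vs DMSO control.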
# [16] = biological target: Retinoic acid receptor alpha (Homo sapiens) (UniProt P10276); assay: ATG_RARa_TRANS: Attagene TRANS-FACTORIAL HepG2 Assay for human Retinoic Acid Receptor alpha (RARa) (AID 2283005; active means hit-call score of the fitted dose curve at least 0.9, where 1 is the maximum)
# Summary of the method: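 Reporter transcripts, measured by RT-PCR with fluorescent labeling and capillary electrophoresis after 24 h dosing, reflect activity of an exogenous human RARa–GAL4 fusion in transiently transfected HepG2. Fitted for increase relative to DMSO.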
# [17] = biological target: Cellular tumor antigen p53 (Homo sapiens) (UniProt P04637); assay: ATG_p53_CIS: Attagene CIS-FACTORIAL HepG2 Assay for human p53 Transcription Factor (AID 2282994); conditions: HepG2 p53 cis-element reporter, Attagene mRNA; actives raise or lower the signal
# Summary of the method: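 Multiplexed reporter mRNA assay in human HepG2 liver cells; cis-regulated units report endogenous factor activity. Values come from bidirectional curve fitting against DMSO negative control after 24 h treatment.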
# [18] = BSK_3C_TissueFactor: BioMAP Diversity Plus: 3C Assay for Tissue Factor Biomarker Activity (AID 2282997); conditions: BioMAP 3C HUVEC, tissue factor biomarker readout; actives raise or lower the signal
# Summary of the method: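 ELISA read-out of Tissue Factor levels on human umbilical vein endothelium collected 24 h after chemical dosing. Gain or loss of signal was fitted relative to DMSO.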
# Sequence of Nuclear respiratory factor 1 (Homo sapiens) (Q16656 whole entry, looked up): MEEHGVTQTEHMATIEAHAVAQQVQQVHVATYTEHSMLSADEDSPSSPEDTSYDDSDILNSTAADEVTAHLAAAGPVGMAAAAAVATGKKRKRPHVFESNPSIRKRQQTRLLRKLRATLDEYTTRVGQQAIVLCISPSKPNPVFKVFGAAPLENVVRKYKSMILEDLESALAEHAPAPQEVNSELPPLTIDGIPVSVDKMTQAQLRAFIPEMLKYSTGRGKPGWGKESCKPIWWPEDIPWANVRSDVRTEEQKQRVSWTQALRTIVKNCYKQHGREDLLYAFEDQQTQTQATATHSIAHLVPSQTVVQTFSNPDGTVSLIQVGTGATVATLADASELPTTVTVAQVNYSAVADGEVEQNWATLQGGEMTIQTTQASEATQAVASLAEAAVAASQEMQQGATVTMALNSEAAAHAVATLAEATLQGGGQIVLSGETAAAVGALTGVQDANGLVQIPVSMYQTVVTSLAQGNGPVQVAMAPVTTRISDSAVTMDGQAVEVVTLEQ
# Sequence of Peroxisome proliferator-activated receptor gamma (Homo sapiens) (P37231 whole entry, looked up): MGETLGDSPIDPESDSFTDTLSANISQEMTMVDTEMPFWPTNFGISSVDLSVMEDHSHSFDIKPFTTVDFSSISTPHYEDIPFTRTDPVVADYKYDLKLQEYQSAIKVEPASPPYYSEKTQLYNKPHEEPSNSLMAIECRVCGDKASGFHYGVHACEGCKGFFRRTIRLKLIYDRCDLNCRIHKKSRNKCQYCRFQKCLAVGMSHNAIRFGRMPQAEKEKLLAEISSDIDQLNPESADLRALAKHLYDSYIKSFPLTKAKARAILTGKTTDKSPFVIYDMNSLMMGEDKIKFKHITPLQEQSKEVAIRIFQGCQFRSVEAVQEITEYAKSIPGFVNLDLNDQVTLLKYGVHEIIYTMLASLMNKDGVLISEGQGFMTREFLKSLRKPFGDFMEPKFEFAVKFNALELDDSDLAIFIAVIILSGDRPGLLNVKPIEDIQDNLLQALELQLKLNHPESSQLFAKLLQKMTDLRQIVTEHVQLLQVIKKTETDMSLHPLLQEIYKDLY
# Sequence of human Peroxisome Proliferator-activated Receptor delta (PPARd), PPARD (gene 5467) (Q03181 whole entry, looked up, the tested form may be a part): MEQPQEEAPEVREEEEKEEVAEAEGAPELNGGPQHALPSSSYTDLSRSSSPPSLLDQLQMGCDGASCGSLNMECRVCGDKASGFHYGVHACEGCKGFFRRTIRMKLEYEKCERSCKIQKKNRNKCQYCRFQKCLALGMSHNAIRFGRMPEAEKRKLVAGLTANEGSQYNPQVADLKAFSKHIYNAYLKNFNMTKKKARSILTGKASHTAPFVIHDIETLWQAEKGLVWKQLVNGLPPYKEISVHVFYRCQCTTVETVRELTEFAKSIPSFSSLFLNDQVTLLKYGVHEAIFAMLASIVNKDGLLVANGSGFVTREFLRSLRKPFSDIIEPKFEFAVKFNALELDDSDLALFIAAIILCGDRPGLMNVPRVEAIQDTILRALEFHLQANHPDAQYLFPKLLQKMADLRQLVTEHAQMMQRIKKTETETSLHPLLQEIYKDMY
# Sequence of Nuclear receptor subfamily 1 group I member 2 (Homo sapiens) (O75469 whole entry, looked up, the tested form may be a part): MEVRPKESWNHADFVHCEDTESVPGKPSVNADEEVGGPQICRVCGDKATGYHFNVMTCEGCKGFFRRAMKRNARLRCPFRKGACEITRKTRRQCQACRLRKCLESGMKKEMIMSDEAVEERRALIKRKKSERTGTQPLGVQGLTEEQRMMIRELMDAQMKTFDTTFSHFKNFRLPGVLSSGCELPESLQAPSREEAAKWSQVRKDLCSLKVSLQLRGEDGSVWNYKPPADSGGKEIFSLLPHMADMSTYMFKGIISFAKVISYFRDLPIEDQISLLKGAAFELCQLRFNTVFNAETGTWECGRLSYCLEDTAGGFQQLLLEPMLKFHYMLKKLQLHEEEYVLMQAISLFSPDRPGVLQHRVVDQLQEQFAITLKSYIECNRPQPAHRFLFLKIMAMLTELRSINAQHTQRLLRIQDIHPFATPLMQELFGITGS
# Sequence of Cellular tumor antigen p53 (Homo sapiens) (P04637 whole entry, looked up): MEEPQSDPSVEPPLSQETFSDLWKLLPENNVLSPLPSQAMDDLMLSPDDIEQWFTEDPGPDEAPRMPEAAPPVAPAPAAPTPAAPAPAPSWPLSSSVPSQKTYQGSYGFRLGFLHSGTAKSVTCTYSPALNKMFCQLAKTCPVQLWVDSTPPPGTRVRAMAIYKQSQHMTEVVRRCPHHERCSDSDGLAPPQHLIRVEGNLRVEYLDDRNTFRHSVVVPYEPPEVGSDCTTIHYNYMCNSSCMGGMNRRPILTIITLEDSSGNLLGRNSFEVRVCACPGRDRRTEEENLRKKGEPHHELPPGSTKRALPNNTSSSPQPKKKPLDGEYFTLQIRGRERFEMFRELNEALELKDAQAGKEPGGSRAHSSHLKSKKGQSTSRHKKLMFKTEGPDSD
# Sequence of Myc proto-oncogene protein (Homo sapiens) (P01106 whole entry, looked up, the tested form may be a part): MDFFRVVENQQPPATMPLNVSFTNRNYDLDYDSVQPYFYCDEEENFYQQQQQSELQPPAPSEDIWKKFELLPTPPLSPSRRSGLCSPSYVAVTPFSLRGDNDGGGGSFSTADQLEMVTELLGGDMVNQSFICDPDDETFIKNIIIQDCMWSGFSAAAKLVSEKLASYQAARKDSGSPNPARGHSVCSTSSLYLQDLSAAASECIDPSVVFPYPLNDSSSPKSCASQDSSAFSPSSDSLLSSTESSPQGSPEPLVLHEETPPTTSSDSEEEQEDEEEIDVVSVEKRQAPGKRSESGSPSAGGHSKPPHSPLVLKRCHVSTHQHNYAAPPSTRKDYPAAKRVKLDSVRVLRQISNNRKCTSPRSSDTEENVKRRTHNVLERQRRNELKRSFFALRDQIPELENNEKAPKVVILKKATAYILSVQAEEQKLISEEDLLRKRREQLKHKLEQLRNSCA
# Sequence of human Peroxisome Proliferator-activated Receptor alpha (PPARa), PPARA (gene 5465) (Q07869 whole entry, looked up, the tested form may be a part): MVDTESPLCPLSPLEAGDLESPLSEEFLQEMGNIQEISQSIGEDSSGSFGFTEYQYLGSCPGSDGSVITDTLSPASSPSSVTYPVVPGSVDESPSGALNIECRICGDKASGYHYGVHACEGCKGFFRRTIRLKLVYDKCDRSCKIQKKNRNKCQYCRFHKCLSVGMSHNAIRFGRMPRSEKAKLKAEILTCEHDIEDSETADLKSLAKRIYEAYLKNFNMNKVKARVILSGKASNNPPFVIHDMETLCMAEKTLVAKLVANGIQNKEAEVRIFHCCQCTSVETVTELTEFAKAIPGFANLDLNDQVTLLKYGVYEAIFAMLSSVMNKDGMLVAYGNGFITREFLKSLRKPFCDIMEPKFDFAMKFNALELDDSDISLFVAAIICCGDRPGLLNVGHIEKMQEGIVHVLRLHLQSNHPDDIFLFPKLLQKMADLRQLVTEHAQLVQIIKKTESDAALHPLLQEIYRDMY
# Sequence of human Retinoic Acid Receptor gamma (RARg), RARG (gene 5916) (P13631 whole entry, looked up, the tested form may be a part): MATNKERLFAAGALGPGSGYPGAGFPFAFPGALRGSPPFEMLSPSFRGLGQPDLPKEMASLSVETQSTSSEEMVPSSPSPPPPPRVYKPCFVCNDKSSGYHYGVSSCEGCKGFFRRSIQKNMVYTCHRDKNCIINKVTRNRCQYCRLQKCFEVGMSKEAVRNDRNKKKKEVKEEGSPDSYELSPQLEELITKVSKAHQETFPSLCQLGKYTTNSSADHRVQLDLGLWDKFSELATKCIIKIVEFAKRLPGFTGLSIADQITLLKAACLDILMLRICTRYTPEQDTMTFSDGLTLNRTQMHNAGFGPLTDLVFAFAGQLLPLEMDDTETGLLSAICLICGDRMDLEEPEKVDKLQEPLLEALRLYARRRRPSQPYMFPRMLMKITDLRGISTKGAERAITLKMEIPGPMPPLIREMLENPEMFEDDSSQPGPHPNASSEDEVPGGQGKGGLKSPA
# Sequence of human Retinoic Acid Receptor beta (RARb), RARB (gene 5915) (P10826 whole entry, looked up): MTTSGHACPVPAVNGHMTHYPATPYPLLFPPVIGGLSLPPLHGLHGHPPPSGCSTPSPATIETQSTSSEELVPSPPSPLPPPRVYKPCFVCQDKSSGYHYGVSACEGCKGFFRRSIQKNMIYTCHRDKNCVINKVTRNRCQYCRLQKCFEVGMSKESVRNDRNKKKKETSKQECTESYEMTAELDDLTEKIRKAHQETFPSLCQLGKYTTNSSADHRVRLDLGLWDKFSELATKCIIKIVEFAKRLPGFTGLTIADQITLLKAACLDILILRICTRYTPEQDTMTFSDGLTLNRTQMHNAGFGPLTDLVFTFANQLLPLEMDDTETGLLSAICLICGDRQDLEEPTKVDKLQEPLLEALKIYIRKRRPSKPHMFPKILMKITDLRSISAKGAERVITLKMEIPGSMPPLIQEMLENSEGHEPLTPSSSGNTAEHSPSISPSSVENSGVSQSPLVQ
# Sequence of Retinoic acid receptor alpha (Homo sapiens) (P10276 whole entry, looked up, the tested form may be a part): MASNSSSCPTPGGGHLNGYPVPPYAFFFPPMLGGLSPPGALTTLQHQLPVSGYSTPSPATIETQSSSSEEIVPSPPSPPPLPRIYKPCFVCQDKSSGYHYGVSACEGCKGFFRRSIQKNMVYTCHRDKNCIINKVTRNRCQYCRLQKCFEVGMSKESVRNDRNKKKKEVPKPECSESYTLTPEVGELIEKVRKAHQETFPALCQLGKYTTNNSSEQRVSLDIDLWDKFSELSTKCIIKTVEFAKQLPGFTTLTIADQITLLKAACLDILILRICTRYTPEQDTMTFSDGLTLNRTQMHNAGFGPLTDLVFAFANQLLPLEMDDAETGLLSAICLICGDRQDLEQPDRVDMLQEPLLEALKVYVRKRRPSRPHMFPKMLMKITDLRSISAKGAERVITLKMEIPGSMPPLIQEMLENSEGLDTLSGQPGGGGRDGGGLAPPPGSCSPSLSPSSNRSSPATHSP
smiles,measurement,setting,value
CCCOc1ccc(S(=O)(=O)N2CCN(CC)CC2)cc1-c1nc2c(CC)n(Cc3ccccn3)nc2c(=O)[nH]1,outcome,[1],inactive
same,outcome,[2],inactive
same,outcome,[3],inactive
same,outcome,[4],inactive
same,outcome,[5],inactive
same,outcome,[6],inactive
same,outcome,[7],inactive
same,outcome,[8],inactive
same,outcome,[9],inactive
same,outcome,[10],inactive
same,AC50,[11],7.76 µM (active)
same,AC50,[12],1.17 µM (active)
same,outcome,[13],inactive
Cc1nccn1-c1ccc(Sc2cccc(C3(C(N)=O)CCOCC3)c2)cc1,outcome,[1],inactive
same,AC50,[2],2.39 µM (active)
same,AC50,[3],2.85 µM (active)
same,AC50,[4],3.22 µM (active)
same,outcome,[5],inactive
same,outcome,[6],inactive
same,outcome,[7],inactive
same,outcome,[14],inactive
same,outcome,[8],inactive
same,outcome,[9],inactive
same,outcome,[15],inactive
same,outcome,[16],inactive
same,AC50,[10],11.1 µM (active)
same,AC50,[11],1.85 µM (active)
same,outcome,[12],inactive
same,outcome,[13],inactive
FC(F)(F)C(F)(F)C(F)(F)C(F)(F)C(F)(F)C(F)(F)I,outcome,[1],inactive
same,outcome,[2],inactive
same,outcome,[3],inactive
same,outcome,[4],inactive
same,outcome,[17],inactive
same,outcome,[5],inactive
same,outcome,[6],inactive
same,outcome,[7],inactive
same,outcome,[14],inactive
same,outcome,[8],inactive
same,outcome,[10],inactive
same,AC50,[11],88 µM (active) and 106 µM (active)
same,outcome,[12],inactive
CCCc1ccccc1,outcome,[1],inactive
same,outcome,[2],inactive
same,outcome,[3],inactive
same,outcome,[4],inactive
same,outcome,[17],inactive
same,outcome,[5],inactive
same,outcome,[6],inactive
same,outcome,[7],inactive
same,outcome,[8],inactive
same,outcome,[10],inactive
same,outcome,[11],inactive
CCc1ccc(O)c(C(C)(C)C)c1,outcome,[1],inactive
same,outcome,[2],inactive
same,AC50,[3],33.4 µM (active)
same,outcome,[4],inactive
same,outcome,[17],inactive
same,AC50,[5],39.3 µM (active)
same,AC50,[6],34.6 µM (active)
same,AC50,[7],39 µM (active)
same,outcome,[14],inactive
same,AC50,[10],34.8 µM (active)
same,outcome,[11],inactive
same,AC50,[12],17.4 µM (active)
CC1(C)C(=O)N(Cl)C(=O)N1Cl,outcome,[1],inactive
same,outcome,[2],inactive
same,outcome,[3],inactive
same,outcome,[4],inactive
same,outcome,[17],inactive
same,outcome,[5],inactive
same,outcome,[6],inactive
same,outcome,[7],inactive
same,outcome,[14],inactive
same,outcome,[10],inactive
Cc1ncc([C@@H](CCCCCCc2ccc3c(n2)NCCC3)CC(=O)O)cn1,outcome,[1],inactive
same,outcome,[2],inactive
same,outcome,[3],inactive
same,outcome,[4],inactive
same,outcome,[18],inactive
same,outcome,[5],inactive
same,outcome,[6],inactive
same,outcome,[7],inactive
same,AC50,[14],19.8 µM (active)
same,outcome,[8],inactive
same,AC50,[10],2.14 µM (active)
same,AC50,[11],100 µM (active)
same,outcome,[12],inactive
